Laboratory results taken from PubChem BioAssay AID1159580 (chemical genetic matrix, 2015).
About 2,000 (36%) of roughly 5,500 compounds were called active. Inconclusive results (about 18%) are left out. Cut-off read from the data, not from the text of the source: active = normalized growth mostly below about 0.91 (no sharp cut-off); inconclusive = no clear call, values can overlap the other calls; inactive = mostly above about 0.92. Some of the results follow.

Experiment: chemical genetic growth profiling, strain panel (AID 1159580);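 note: tested at 20 µM; growth read once vehicle control cultures reached saturation at 30 °C; 1 = growth at the plate median or of vehicle wells; lower values mean less growth of the strain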
Conditions: S. cerevisiae deletion strains, growth OD
[1] = locus YDL101C, strain DUN1, active compounds read low
[2] = locus YHR030C, strain SLT2, active compounds read low
[3] = locus YDR150W, strain NUM1, active compounds read low
[4] = locus YGR078C, strain PAC10, active compounds read low

Measured: normalized growth

O=[N+]([O-])c1ccc(ON=C2CCCCC2)c([N+](=O)[O-])c1
active: [1] 0.876 | locus YDR052C, strain DBF4, active compounds read low 0.904 | [2] 0.608 | locus YHR205W, strain SCH9, active compounds read low 0.448 | locus YJR066W, strain TOR1 (second series), active compounds read low 0.429 | locus YKL048C, strain ELM1, active compounds read low 0.783 | locus YLR113W, strain HOG1, active compounds read low 0.749 | locus YPL256C, strain CLN2, active compounds read low 0.765
inactive: locus YAR019C, strain CDC15, active compounds read low 0.982 | locus YBL105C, strain PKC1, active compounds read low 0.998 | locus YBR135W, strain CKS1, active compounds read low 0.997 | locus YBR136W, strain MEC1, active compounds read low 0.996 | locus YBR160W, strain CDC28, active compounds read low 0.997 | locus YDL017W, strain CDC7, active compounds read low 0.995 | locus YDL028C, strain MPS1, active compounds read low 0.988 | locus YDL108W, strain KIN28, active compounds read low 1 | locus YDL132W, strain cdc53, active compounds read low 0.981 | locus YDL214C, strain PRR2, active compounds read low 0.875 | locus YDR054C, strain cdc34, active compounds read low 0.981 | locus YDR226W, strain ADK1, active compounds read low 0.987 | locus YDR477W, strain SNF1, active compounds read low 0.827 | locus YER123W, strain YCK3, active compounds read low 0.722 | locus YER133W, strain GLC7, active compounds read low 0.786 | locus YFL009W, strain cdc4, active compounds read low 0.975 | locus YFL029C, strain CAK1, active compounds read low 0.987 | locus YFR003C, strain YPI1, active compounds read low 0.999 | locus YFR019W, strain FAB1, active compounds read low 0.887 | locus YFR028C, strain CDC14, active compounds read low 0.983 | locus YGR040W, strain KSS1, active compounds read low 0.84 | locus YGR052W, strain FMP48, active compounds read low 0.877 | locus YGR092W, strain DBF2, active compounds read low 0.602 | locus YHR079C, strain IRE1, active compounds read low 0.721 | locus YHR082C, strain KSP1, active compounds read low 0.966 | locus YIL147C, strain SLN1, active compounds read low 0.984 | locus YJL095W, strain BCK1, active compounds read low 0.568 | locus YJL128C, strain PBS2, active compounds read low 0.995 | locus YJL157C, strain FAR1, active compounds read low 0.84 | locus YJR016C, strain ILV3, active compounds read low 0.981 | locus YJR066W, strain TOR1, active compounds read low 0.801 | locus YKL067W, strain YNK1, active compounds read low 0.853 | locus YKL101W, strain HSL1, active compounds read low 0.879 | locus YKL193C, strain SDS22, active compounds read low 0.988 | locus YKL203C, strain TOR2, active compounds read low 0.797 | locus YLR133W, strain CKI1, active compounds read low 0.88 | locus YLR403W, strain SFP1, active compounds read low 0.798 | locus YML070W, strain DAK1, active compounds read low 0.852 | locus YMR001C, strain CDC5, active compounds read low 0.989 | locus YMR205C, strain PFK2 (second series), active compounds read low 0.865 | locus YMR277W, strain FCP1, active compounds read low 0.989 | locus YNL006W, strain LST8, active compounds read low 0.991 | locus YNL020C, strain ARK1, active compounds read low 0.881 | locus YNL161W, strain CBK1, active compounds read low 0.984 | locus YNL183C, strain NPR1, active compounds read low 0.795 | locus YNL207W, strain RIO2, active compounds read low 0.969 | locus YNL222W, strain SSU72, active compounds read low 1 | locus YNL307C, strain MCK1 (second series), active compounds read low 0.699 | locus YOL078W, strain AVO1, active compounds read low 0.993 | locus YOL136C, strain PFK27, active compounds read low 0.878 | locus YOR061W, strain CKA2, active compounds read low 0.865 | locus YOR119C, strain RIO1, active compounds read low 0.839 | locus YOR231W, strain MKK1, active compounds read low 0.776 | locus YOR329C, strain SCD5, active compounds read low 0.994 | locus YPL031C, strain PHO85, active compounds read low 0.808 | locus YPL153C, strain RAD53, active compounds read low 0.774 | locus YPL204W, strain HRR25, active compounds read low 0.74 | locus YPL209C, strain IPL1, active compounds read low 0.983 | locus YPR025C, strain CCL1, active compounds read low 1 | locus YPR106W, strain ISR1, active compounds read low 0.976 | locus YPR111W, strain DBF20, active compounds read low 0.974 | strain NNK1, active compounds read low 0.975 | strain TSCII, active compounds read low 0.968

O=[N+]([O-])c1ccc(O[C@@H]2O[C@H](CO)[C@@H](O)[C@H](O)[C@H]2F)c([N+](=O)[O-])c1
inactive: locus YAL040C, strain CLN3, active compounds read low 0.994 | locus YCL061C, strain MRC1 (second series), active compounds read low 0.991 | [3] 0.991 | locus YDR363W, strain ESC2, active compounds read low 1.03 | locus YER002W, strain NOP16, active compounds read low 0.969 | [4] 1.01 | locus YNL175C, strain NOP13, active compounds read low 0.986 | locus YNL197C, strain WHI3, active compounds read low 0.995 | locus YNL224C, strain SQS1, active compounds read low 0.984 | locus YOR083W, strain WHI5 (second series), active compounds read low 1.02

O=[N+]([O-])c1ccc(S(=O)(=O)N2CCCCC2)cc1
inactive: locus YAL013W, strain DEP1, active compounds read low 0.994 | locus YBR229C, strain ROT2, active compounds read low 0.985 | locus YCL061C, strain MRC1, active compounds read low 0.976 | [1] 0.977 | locus YDL134C, strain PPH21, active compounds read low 1 | [3] 0.962 | locus YEL061C, strain CIN8, active compounds read low 0.978 | [4] 1 | locus YGR229C, strain SMI1, active compounds read low 1 | [2] 1 | locus YHR087W, strain rtc3, active compounds read low 0.994 | locus YJL187C, strain SWE1, active compounds read low 0.982 | locus YJR043C, strain POL32, active compounds read low 0.992 | locus YJR075W, strain HOC1, active compounds read low 0.985 | locus YKL190W, strain CNB1, active compounds read low 1 | locus YLR039C, strain RIC1, active compounds read low 1.01 | locus YLR058C, strain SHM2 (second series), active compounds read low 0.997 | locus YLR085C, strain ARP6, active compounds read low 0.925 | locus YLR262C, strain YPT6, active compounds read low 1.03 | locus YML094W, strain GIM5, active compounds read low 0.999 | locus YMR219W, strain ESC1, active compounds read low 0.989 | locus YMR263W, strain SAP30, active compounds read low 0.972 | locus YMR307W, strain GAS1, active compounds read low 0.943 | locus YNL128W, strain TEP1, active compounds read low 1 | locus YNL153C, strain GIM3, active compounds read low 0.975 | locus YNL298W, strain CLA4 (second series), active compounds read low 0.991 | locus YNL322C, strain KRE1, active compounds read low 0.996 | locus YNR030W, strain Alg12, active compounds read low 0.989 | locus YPL055C, strain LGE1, active compounds read low 0.976 | locus YPL241C, strain CIN2, active compounds read low 0.991 | locus YPR135W, strain CTF4, active compounds read low 0.938
